Experiment [1] is described as follows: growth inhibition of DIPG glioma cells, dose response, cell-based, SU-DIPG-XIII, MIPE4.0, CellTiter-Glo, qHTS (AID 1347061; cut-off not given, nearly all actives have AC50 up to about 37 µM;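 also: cells exposed to compound for 48 hours before readout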). The note with it: SU-DIPG-XIII viability, CellTiter-Glo ATP luminescence. On the technique in general: Cellular ATP, detected with luciferase, serves as a proxy for viable cell number.
Experiment [2] is described as follows: growth inhibition of DIPG glioma cells, dose response, cell-based, SU-DIPG-XIII, MIPE5.0, CellTiter-Glo, qHTS (AID 1347064; cut-off not given, nearly all actives have AC50 up to about 23 µM;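 as to AC50: cells exposed to compound for 48 hours before the viability read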). The note with it: SU-DIPG-XIII viability, CellTiter-Glo ATP luminescence.
Experiment [3] can be described thus: viability loss in pontine glioma line – cell-based, SU-DIPG-XXV, MIPE5.0, CellTiter-Glo, qHTS, dose response (AID 1347065; cut-off not given, nearly all actives have AC50 up to about 26 µM;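 also: cells exposed to compound for 48 hours before ATP readout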). The note with it: CellTiter-Glo ATP luminescence.
Experiment [4] is described as follows: SU-DIPG-VI glioma cell viability, MIPE4.0 library, CellTiter-Glo luminescence, qHTS (AID 1347066; cut-off not given, nearly all actives have AC50 up to about 30 µM;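 also: cells exposed to compound for 48 hours before readout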). The settings on record: CellTiter-Glo ATP luminescence.
Experiment [5] can be described thus: SU-DIPG-XXV glioma cell viability, MIPE5.0 library, qHTS (AID 1347068; cut-off not given, nearly all actives have IC50 up to about 30 µM;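 as to IC50: cells exposed to compound for 48 hours before viability readout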).
Experiment [6] is described as follows: growth inhibition of DIPG glioma cells, dose response, cell-based, SU-DIPG-IV, MIPE4.0, CellTiter-Glo, qHTS (AID 1347063; cut-off not given, nearly all actives have AC50 up to about 30 µM;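 also: compound exposure lasted 48 hours before the viability readout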). The note with it: SU-DIPG-IV viability, CellTiter-Glo ATP luminescence.
Experiment [7] can be described thus: JHH-DIPG-1 glioma cell viability, MIPE5.0 library, CellTiter-Glo luminescence, qHTS (AID 1347067; cut-off not given, nearly all actives have AC50 up to about 26 µM;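 also: cells exposed to compound for 48 hours before readout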). The note with it: JHH-DIPG-1 glioma viability, CellTiter-Glo ATP luminescence.
Experiment [8] is described as follows: sensitizers of A549 cells to miR-34 induction, primary screen, imaging, A549 dox-inducible miR-34, nuclei and caspase counts (AID 1347080;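 active = compounds whose cell count with miR-34 switched on is under 0.7 times the count with it off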). The settings on record: A549 miR-34 inducible, Hoechst nuclei count, 48 h.
The nature of experiment [9]: survival rescue of mitochondrial mutant cells in low glucose, primary screen, MELAS cybrids, Rieske KO mouse fibroblasts, CellTiter-Glo (AID 1508586;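 active = mean z-score across replicates of 1.96 or higher in either the MELAS or the Rieske mutant cell line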;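 also: z relative to plate mean and SD of compound and empty wells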).
A short description of experiment [10]: ovarian cancer cell viability with rucaparib, profiling panel, oncology-focused library, rucaparib conditional (AID 1508598). The settings on record: patient-derived ovarian cancer cells, CellTiter-Glo viability, 144 h, stronger effect = lower value.
Experiment [11] is described as follows: modifiers of HSF1 nuclear foci, imaging, Selleck Cancer Library (AID 1347162; in the data active = plate-normalised HSF1 focus index below about 0.46). The settings on record: human cells, at 10 µM; SSMD: measured here: HSF1 foci SSMD mean; cell count: measured here: cell number; plate-normalised HSF1 focus index: stronger effect = lower value.
The mark [12] stands for this setting: at 0.000305 µM, OCI-C5x cells, with rucaparib 10 µM, 100% = cells with rucaparib alone.
Where [13] appears, read: at 0.000305 µM, OCI-C5x cells, without rucaparib.
Where [14] appears, read: at 0.000305 µM, OCI-P5x cells, with rucaparib 20 µM, 100% = cells with rucaparib alone.
The mark [15] stands for this setting: at 0.000305 µM, OCI-P5x cells, without rucaparib.
The mark [16] stands for this setting: at 0.00122 µM, OCI-C5x cells, with rucaparib 10 µM, 100% = cells with rucaparib alone.
The mark [17] stands for this setting: at 0.00122 µM, OCI-C5x cells, without rucaparib.
Where [18] appears, read: at 0.00122 µM, OCI-P5x cells, with rucaparib 20 µM, 100% = cells with rucaparib alone.
Where [19] appears, read: at 0.00122 µM, OCI-P5x cells, without rucaparib.
[20] abbreviates: at 0.00488 µM, OCI-C5x cells, with rucaparib 10 µM, 100% = cells with rucaparib alone.
[21] abbreviates: at 0.00488 µM, OCI-C5x cells, without rucaparib.
[22] abbreviates: at 0.00488 µM, OCI-P5x cells, with rucaparib 20 µM, 100% = cells with rucaparib alone.
[23] abbreviates: at 0.00488 µM, OCI-P5x cells, without rucaparib.
[24] abbreviates: at 0.0195 µM, OCI-C5x cells, with rucaparib 10 µM, 100% = cells with rucaparib alone.
[25] abbreviates: at 0.0195 µM, OCI-C5x cells, without rucaparib.
Setting [26] is: at 0.0195 µM, OCI-P5x cells, with rucaparib 20 µM, 100% = cells with rucaparib alone.
Where [27] appears, read: at 0.0195 µM, OCI-P5x cells, without rucaparib.
Setting [28] is: at 0.0781 µM, OCI-C5x cells, with rucaparib 10 µM, 100% = cells with rucaparib alone.
Setting [29] is: at 0.0781 µM, OCI-C5x cells, without rucaparib.
Where [30] appears, read: at 0.0781 µM, OCI-P5x cells, with rucaparib 20 µM, 100% = cells with rucaparib alone.
The mark [31] stands for this setting: at 0.0781 µM, OCI-P5x cells, without rucaparib.
Setting [32] is: at 0.313 µM, OCI-C5x cells, with rucaparib 10 µM, 100% = cells with rucaparib alone.
The mark [33] stands for this setting: at 0.313 µM, OCI-C5x cells, without rucaparib.

Molecules are shown by their SMILES. Several values for one entry are separate records, joined by “and”; a condition that tells them apart may be missing. Identical values can stand only once. Records with an inconclusive call do not appear. Activity calls are given as the source filed them.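 The calls were made as follows, unless noted: active = normalized viability below 100% at a tested concentration; inactive = the rest.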

In the case of `CN(C[C@@H]1COCCO1)S(=O)(=O)Nc1ccc2ccc3ncc(-c4cnn(C)c4)cc3c(=O)c2c1`, the AC50 (in general, the concentration at which the activity in the assay is half-maximal) was 2640 nM (active) in experiment [1], 2630 nM (active) in [2] and 2090 nM (active) in experiment [3]. Further, in [4], the call was inactive. In addition, the IC50 (in general, the concentration at which inhibition is half-maximal) in experiment [5] is 3320 nM (active).
As to `Cc1cccc2c1CC[C@H](CN1CCC(c3c(Cl)cccc3Cl)CC1)C[C@@H]2O`, the outcome in experiment [1] and in [4] was inactive.
As for `O=C(C1CC1)N1CC[C@@H](Cn2c(-c3ccc(-c4ccc5occc5c4)cc3)nc3cnccc32)C1`, the call in [1], in [4] and in experiment [5] was inactive. The AC50 in [3] is 18600 nM (active).
On to `CN(C)N=Nc1nc[nH]c1C(N)=O`, for which the outcome in experiment [1], in [6], in [2] and in [7] was inactive. Besides, the fold change was 0.887 (inactive) and 0.898 (inactive) in experiment [8] (stronger effect = lower value, cell number ratio, induced over uninduced); 1.47 and 1.18 in experiment [8] (measured here: relative caspase fold change +Dox/-Dox). Also, the cell count in [8] (measured here: total cells with miR-34 induction, stronger effect = lower value) is 9080 and 7660; in experiment [8] (measured here: total cells without miR-34 induction), 10200 and 8520. The z-score in [9] (MELAS cybrid survival, CellTiter-Glo 48 h, stronger effect = higher value) was -0.353 (inactive) and -0.0151 (inactive); in experiment [9] (Rieske KO mouse fibroblast survival, CellTiter-Glo 72 h) it was 0.329 and 0.212. Further, the viability (usually a read-out of living cells in per cent, often relative to untreated cells) in [10] (setting [12]) is 107% (inactive); in [10] (setting [13]), 101% (inactive); in [10] (setting [14]), 107% (inactive); in experiment [10] (setting [15]), 108% (inactive); in [10] (setting [16]), 106% (inactive); in experiment [10] (setting [17]), 108% (inactive). Besides, the viability in experiment [10] (setting [18]) is 109% (inactive); in experiment [10] (setting [19]) it was 108% (inactive); in experiment [10] (setting [20]), 111% (inactive); in [10] (setting [21]), 107% (inactive); in experiment [10] (setting [22]), 106% (inactive); in experiment [10] (setting [23]), 104% (inactive). Further, the viability in experiment [10] (setting [24]) was 105% (inactive); in [10] (setting [25]) it was 105% (inactive); in experiment [10] (setting [26]), 103% (inactive); in experiment [10] (setting [27]), 112% (inactive); in experiment [10] (setting [28]) it was 111% (inactive); in experiment [10] (setting [29]), 109% (inactive). Moreover, the viability in [10] (setting [30]) is 105% (inactive); in [10] (setting [31]), 110% (inactive); in experiment [10] (setting [32]), 112% (inactive); in experiment [10] (setting [33]), 109% (inactive); in experiment [10] (at 0.313 µM, OCI-P5x cells, with rucaparib 20 µM, 100% = cells with rucaparib alone) it was 105% (inactive); in [10] (at 0.313 µM, OCI-P5x cells, without rucaparib), 110% (inactive). Further, the viability in experiment [10] (at 1.25 µM, OCI-C5x cells, with rucaparib 10 µM, 100% = cells with rucaparib alone) is 116% (inactive); in experiment [10] (at 1.25 µM, OCI-C5x cells, without rucaparib) it was 120% (inactive); in [10] (at 1.25 µM, OCI-P5x cells, with rucaparib 20 µM, 100% = cells with rucaparib alone) it was 104% (inactive); in [10] (at 1.25 µM, OCI-P5x cells, without rucaparib), 111% (inactive); in experiment [10] (at 5 µM, OCI-C5x cells, with rucaparib 10 µM, 100% = cells with rucaparib alone), 201% (inactive); in [10] (at 5 µM, OCI-C5x cells, without rucaparib) it was 164% (inactive). Also, the viability in experiment [10] (at 5 µM, OCI-P5x cells, with rucaparib 20 µM, 100% = cells with rucaparib alone) was 99.7% (active); in [10] (at 5 µM, OCI-P5x cells, without rucaparib) it was 113% (inactive).
For the molecule `CCn1c(-c2nonc2N)nc2c(C#CC(C)(C)O)ncc(OC[C@H]3CCCNC3)c21`, the AC50 was 16600 nM (active) in experiment [1], 7430 nM (active) in experiment [6], 2630 nM (active) in experiment [2] and 2350 nM (active) in [3]. In [5], the IC50 was 16600 nM (active). Besides, the SSMD in experiment [11] came out at 1.18. This molecule registered a cell count in experiment [11] of 6930. Also, the plate-normalised HSF1 focus index in [11] is 1.06 (inactive). Further, the viability in [10] (setting [12]) is 119% (inactive); in [10] (setting [13]), 119% (inactive); in [10] (setting [14]) it was 98.8% (active); in [10] (setting [15]), 93.1% (active); in experiment [10] (setting [16]) it was 129% (inactive); in experiment [10] (setting [17]), 125% (inactive). For the same molecule, the viability in experiment [10] (setting [18]) was 100% (inactive); in experiment [10] (setting [19]), 99.7% (active); in experiment [10] (setting [20]), 133% (inactive); in [10] (setting [21]), 119% (inactive); in experiment [10] (setting [22]), 109% (inactive); in experiment [10] (setting [23]), 99.7% (active). Further, the viability in experiment [10] (setting [24]) is 118% (inactive); in experiment [10] (setting [25]), 125% (inactive); in experiment [10] (setting [26]), 107% (inactive); in experiment [10] (setting [27]), 109% (inactive); in [10] (setting [28]), 124% (inactive); in experiment [10] (setting [29]) it was 119% (inactive). Moreover, the viability in experiment [10] (setting [30]) is 89.1% (active); in [10] (setting [31]), 101% (inactive); in [10] (setting [32]), 113% (inactive); in experiment [10] (setting [33]), 131% (inactive).
